Data from PubChem BioAssay (NCI).
The panel holds about 83,000 compounds, 20% with a hit somewhere; the sample as a whole holds those more often.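 For each line, cells grew in 96-well plates with the test compound present at a single concentration for 48 hours.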 Calls of active or inactive are those of the source. The calls were made as follows: active = growth percent below 10; inactive = the rest.

Legend:
Assay in all cases: NCI-60 one-dose screen, 48 h (100 = growth as untreated, 0 = no growth, -100 = all killed)
Details in all cases: 10 µM unless noted
EKVX NSCLC = system: EKVX NSCLC
SN12C renal = system: SN12C renal
UO-31 renal = system: UO-31 renal
TK-10 renal = system: TK-10 renal
ACHN renal = system: ACHN renal
CAKI-1 renal = system: CAKI-1 renal
A498 renal = system: A498 renal
CCRF-CEM leukemia = system: CCRF-CEM leukemia
MOLT-4 leukemia = system: MOLT-4 leukemia

Measured: growth

COc1cc(N2CCC(N(C)C)CC2)ccc1Nc1ncc(Cl)c(Nc2ccccc2P(C)(C)=O)n1
inactive: EKVX NSCLC 20% | CCRF-CEM leukemia 10.4% | MOLT-4 leukemia 13.4%
active: SN12C renal 1.55% | UO-31 renal -81.2% | TK-10 renal -43.9% | ACHN renal 1.69% | CAKI-1 renal -60.9% | A498 renal -70%

CO[C@H]1C[C@@H]2CC[C@@H](C)[C@@](O)(O2)C(=O)C(=O)N2CCCC[C@H]2C(=O)O[C@H]([C@H](C)C[C@@H]2CC[C@@H](O)[C@H](OC)C2)CC(=O)[C@H](C)/C=C(\C)[C@@H](O)[C@@H](OC)C(=O)[C@H](C)C[C@H](C)\C=C/C=C/C=C/1C
active: MOLT-4 leukemia 6.08%
inactive: EKVX NSCLC 35.8% | SN12C renal 44.3% | UO-31 renal 20.7% | TK-10 renal 43.5% | ACHN renal 39.5% | CAKI-1 renal 39.6% | A498 renal 13.8% | CCRF-CEM leukemia 22.1%

COc1cc(NCCCN)c2ncccc2c1
inactive: EKVX NSCLC 105% | SN12C renal 84.7% | UO-31 renal 63.4% | TK-10 renal 84.8% | ACHN renal 97.2% | CAKI-1 renal 97.2% | A498 renal 56.9% | CCRF-CEM leukemia 92.5% | MOLT-4 leukemia 91.5%

FC(F)c1nc2ccccc2n1-c1nc(N2CCOCC2)nc(N2CCOCC2)n1
active: EKVX NSCLC 2.75% | SN12C renal 8.54% | UO-31 renal -26.2% | TK-10 renal -27.9% | ACHN renal -8.61% | CAKI-1 renal -11% | A498 renal -82.4% | CCRF-CEM leukemia 8.99% | MOLT-4 leukemia 1.48%

CN1CCN(CCOc2cc(OC3CCOCC3)c3c(Nc4c(Cl)ccc5c4OCO5)ncnc3c2)CC1
active: TK-10 renal 5.06%
inactive: EKVX NSCLC 43.8% | SN12C renal 46.1% | UO-31 renal 17.7% | ACHN renal 12.5% | CAKI-1 renal 21.7% | A498 renal 49.4% | CCRF-CEM leukemia 84.3% | MOLT-4 leukemia 56.2%

O=C(Nc1cccc(Cl)c1)Nc1ncc(CCNc2ncnc3ccsc23)s1
inactive: EKVX NSCLC 34.5% | SN12C renal 53.7% | UO-31 renal 27.5% | TK-10 renal 28.9% | ACHN renal 26.8% | CAKI-1 renal 21.7% | A498 renal 29.3% | CCRF-CEM leukemia 10.1%
active: MOLT-4 leukemia -4.94%

CNC(=O)c1cc(Oc2ccc(NC(=O)Nc3ccc(Cl)c(C(F)(F)F)c3)c(F)c2)ccn1
active: EKVX NSCLC -3.92% | SN12C renal -40.4% | UO-31 renal -43.1% | TK-10 renal -3.33% | ACHN renal 0.875% | CAKI-1 renal 1.01% | A498 renal -61.7% | CCRF-CEM leukemia 1.42% | MOLT-4 leukemia -7.86%

C1=C\COCc2cc(ccc2OCCN2CCCC2)Nc2nccc(n2)-c2cccc(c2)COC/1
inactive: TK-10 renal 55.3%
active: EKVX NSCLC 0.564% | SN12C renal -26.6% | UO-31 renal -29.2% | ACHN renal 3.85% | CAKI-1 renal -44.8% | A498 renal -43.3% | CCRF-CEM leukemia 4.28% | MOLT-4 leukemia -8.61%

NC(=O)Nc1cc(-c2cccc(F)c2)sc1C(=O)N[C@H]1CCCNC1
active: EKVX NSCLC 4.42% | SN12C renal -5.05% | UO-31 renal -95.4% | TK-10 renal -66.3% | ACHN renal 3.94% | CAKI-1 renal -82.3% | A498 renal -83.7% | CCRF-CEM leukemia 4.63% | MOLT-4 leukemia 2.79%

C/C(=N\NC(=O)Cn1c(-c2ccc(S(C)(=O)=O)cc2)nc2ccccc21)c1ccc(Cl)cc1
inactive: EKVX NSCLC 101% | SN12C renal 97.4% | UO-31 renal 66.1% | TK-10 renal 109% | ACHN renal 93.6% | CAKI-1 renal 91.9% | A498 renal 104% | CCRF-CEM leukemia 77% | MOLT-4 leukemia 79.7%

Cc1[nH]n(C(N)=S)c(=O)c1N=Nc1ccc(S(=O)(=O)Nc2ccncn2)cc1
active: CCRF-CEM leukemia -34.3%
inactive: EKVX NSCLC 120% | SN12C renal 97.6% | UO-31 renal 84.6% | TK-10 renal 126% | ACHN renal 106% | CAKI-1 renal 155% | A498 renal 87.4% | MOLT-4 leukemia 106%

O=C(NC[C@H](O)CO)c1ccncc1Nc1ccc(I)cc1F
inactive: EKVX NSCLC 45.1% | SN12C renal 60.3% | UO-31 renal 35.1% | TK-10 renal 40.5% | ACHN renal 41.4% | CAKI-1 renal 32.7% | CCRF-CEM leukemia 102% | MOLT-4 leukemia 90.3%
active: A498 renal -21.9%

CO[C@H]1C[C@@H]2CC[C@@H](C)[C@@](O)(O2)C(=O)C(=O)N2CCCC[C@H]2C(=O)O[C@H]([C@H](C)C[C@@H]2CC[C@@H](OC(=O)C(C)(CO)CO)[C@H](OC)C2)CC(=O)[C@H](C)/C=C(\C)[C@@H](O)[C@@H](OC)C(=O)[C@H](C)C[C@H](C)\C=C/C=C/C=C/1C
active: A498 renal 8.36% | MOLT-4 leukemia 0.877%
inactive: EKVX NSCLC 36.8% | SN12C renal 34.8% | UO-31 renal 15.3% | TK-10 renal 26.1% | ACHN renal 32.6% | CAKI-1 renal 30.9% | CCRF-CEM leukemia 16.2%

Cc1cccc(Cl)c1NC(=O)c1cnc(Nc2cc(N3CCOCC3)cc(N3CCOCC3)c2)s1
inactive: EKVX NSCLC 33.1% | SN12C renal 30% | CCRF-CEM leukemia 63.2% | MOLT-4 leukemia 27.8%
active: UO-31 renal -0.169% | TK-10 renal -65.2% | ACHN renal -7.5% | CAKI-1 renal -37.8% | A498 renal -22.6%

Cc1cc(C2(c3ccc(O)c(C)c3)OS(=O)(=O)c3ccccc32)ccc1O
inactive: EKVX NSCLC 111% | SN12C renal 101% | UO-31 renal 64.7% | TK-10 renal 111% | ACHN renal 108% | CAKI-1 renal 97.6% | A498 renal 94.2% | CCRF-CEM leukemia 101% | MOLT-4 leukemia 91.1%

CN1CCN(CCCOc2cccc3nc(Nc4ccc(Cl)c(C(F)(F)F)c4)ccc23)CC1
inactive: EKVX NSCLC 44.5% | SN12C renal 28.3% | UO-31 renal 28.6% | CAKI-1 renal 48.9% | A498 renal 30.8%
active: TK-10 renal -66.5% | ACHN renal -69.3% | CCRF-CEM leukemia -24.7% | MOLT-4 leukemia -57.6%

C=CCN1C(=O)c2cccc3c(-c4ccc5c(c4)ncn5C4CCCCC4)ccc(c23)C1=O
inactive: EKVX NSCLC 52.9% | SN12C renal 61.5% | UO-31 renal 34.5% | TK-10 renal 69.9% | ACHN renal 55.3% | CAKI-1 renal 52.2% | A498 renal 76.9% | CCRF-CEM leukemia 33%
active: MOLT-4 leukemia 5.4%

COc1ccc(S(=O)(=O)N(C(C)=O)c2ccccc2/C=C/c2cc[n+]([O-])cc2)cc1
inactive: EKVX NSCLC 31.8% | SN12C renal 32.4% | UO-31 renal 50% | TK-10 renal 49.2% | ACHN renal 42.5% | CAKI-1 renal 32.7% | CCRF-CEM leukemia 16.4% | MOLT-4 leukemia 22.5%
active: A498 renal 1.32%

Cc1cc(Oc2ccccc2)ccc1Nc1ncnc2ccc(-c3cnc(Cl)c(NS(C)(=O)=O)c3)cc12
inactive: EKVX NSCLC 21.3% | SN12C renal 35.6% | ACHN renal 30.4% | CCRF-CEM leukemia 21.2%
active: UO-31 renal 3.47% | TK-10 renal 4.28% | CAKI-1 renal 2.11% | A498 renal -30.8% | MOLT-4 leukemia -0.671%

O=C(NO)c1ccc(Cn2c(=O)n(-c3ccccc3F)c(=O)c3ccccc32)cc1
inactive: SN12C renal 11.5% | UO-31 renal 27.2% | ACHN renal 22% | CAKI-1 renal 25%
active: EKVX NSCLC 6.72% | TK-10 renal 6.07% | A498 renal -34.7% | CCRF-CEM leukemia 2.07% | MOLT-4 leukemia -8.31%

CCCCCCCC12Cc3ccccc3C1=Nc1c(c3ccccc3n1C)C2=O (configuration not stated)
inactive: EKVX NSCLC 98.8% | SN12C renal 92.1% | UO-31 renal 57.5% | TK-10 renal 102% | ACHN renal 93.3% | CAKI-1 renal 79.7% | A498 renal 86.4% | CCRF-CEM leukemia 83.6% | MOLT-4 leukemia 78.3%

O=C(Nc1cccc([N+](=O)[O-])c1)c1ccc(Cl)c(Cl)c1
inactive: EKVX NSCLC 66.4% | SN12C renal 67.9% | UO-31 renal 95.4% | TK-10 renal 49.9% | ACHN renal 49.8% | CAKI-1 renal 86.4% | A498 renal 79.9% | CCRF-CEM leukemia 82.7% | MOLT-4 leukemia 85.9%

O=S1(=O)OC(c2ccc(O)c(Cl)c2)(c2ccc(O)c(Cl)c2)c2ccccc21
inactive: EKVX NSCLC 112% | SN12C renal 97% | UO-31 renal 66.2% | TK-10 renal 100% | ACHN renal 96.9% | CAKI-1 renal 90.2% | A498 renal 90.3% | CCRF-CEM leukemia 102% | MOLT-4 leukemia 109%

CN1CCN(c2ccc(OC(F)(F)F)c(Nc3ncc4c(n3)-c3c(c(C(N)=O)nn3CCO)CC4)c2)CC1
active: A498 renal -5.99%
inactive: EKVX NSCLC 35.7% | SN12C renal 25.9% | UO-31 renal 35.3% | TK-10 renal 53.5% | ACHN renal 37.1% | CAKI-1 renal 28.4% | CCRF-CEM leukemia 18.2% | MOLT-4 leukemia 18.3%

CO[C@@H](C(=O)N1Cc2[nH]nc(NC(=O)c3ccc(N4CCN(C)CC4)cc3)c2C1)c1ccccc1
active: TK-10 renal 9.33% | A498 renal -37%
inactive: EKVX NSCLC 59.3% | SN12C renal 26.8% | UO-31 renal 50.7% | ACHN renal 41.9% | CAKI-1 renal 17.3% | CCRF-CEM leukemia 51.5% | MOLT-4 leukemia 31%

COc1cc2ncnc(Nc3ccc(O)cc3)c2cc1OC
inactive: EKVX NSCLC 66.3% | SN12C renal 62.2% | UO-31 renal 36.8% | ACHN renal 31.1% | CAKI-1 renal 43.4% | A498 renal 81.3% | CCRF-CEM leukemia 77.7% | MOLT-4 leukemia 75.3%
active: TK-10 renal 2.22%

Cc1cc(-c2cc(O)ccc2Cl)cc2nnc(Nc3ccc(OCCN4CCCC4)cc3)nc12
active: EKVX NSCLC -81.1% | SN12C renal -79.2% | UO-31 renal -87.3% | TK-10 renal -82.1% | ACHN renal -92.7% | CAKI-1 renal -83% | A498 renal -68.9% | CCRF-CEM leukemia -51.9% | MOLT-4 leukemia -42.9%

Cc1nc(NC(=O)N2CCC[C@H]2C(N)=O)sc1-c1ccnc(C(C)(C)C(F)(F)F)c1
active: A498 renal 1.67% | MOLT-4 leukemia 8.66%
inactive: EKVX NSCLC 41.1% | SN12C renal 57.7% | UO-31 renal 25.1% | TK-10 renal 13.3% | ACHN renal 36.9% | CAKI-1 renal 17.8% | CCRF-CEM leukemia 35.9%
